Reference: publication PMC7862700, “An all-to-all approach to the identification of sequence-specific readers for epigenetic DNA modifications on cytosine”

Tests used:
Assay in all cases: DAPPL (digital affinity profiling via proximity ligation, sequencing); 10 mM Tris-HCl pH 7.5, 50 mM NaCl, 1 mM DTT, 4% glycerol, room temperature, 30 min; GST-TFs on glutathione beads, 16-mer random dsDNA library, 0.1% formaldehyde crosslink after washing; high values mean tight binding
[1] = biological target: T1, FLI1 (Homo sapiens, UniProt Q01543 1-452); conditions: protein: recombinant; tags: N-terminal GST; dsDNA, one strand shown
T1 sequence: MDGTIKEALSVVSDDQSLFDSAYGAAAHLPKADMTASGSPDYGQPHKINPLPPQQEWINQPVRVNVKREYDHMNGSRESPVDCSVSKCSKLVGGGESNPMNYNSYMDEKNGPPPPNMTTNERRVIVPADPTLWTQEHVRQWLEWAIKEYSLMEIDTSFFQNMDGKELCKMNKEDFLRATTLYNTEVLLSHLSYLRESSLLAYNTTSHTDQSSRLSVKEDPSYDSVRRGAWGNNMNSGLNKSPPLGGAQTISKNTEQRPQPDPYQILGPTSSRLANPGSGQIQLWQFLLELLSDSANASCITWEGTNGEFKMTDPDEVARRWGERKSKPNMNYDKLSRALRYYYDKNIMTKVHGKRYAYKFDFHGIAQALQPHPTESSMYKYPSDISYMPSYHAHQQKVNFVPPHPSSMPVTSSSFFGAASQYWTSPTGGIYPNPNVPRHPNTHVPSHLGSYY
Outline: (§1)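 After expression in yeast as GST fusions, human transcription factors were bound to glutathione beads, DNA-barcoded and mixed with a tag-only sample. The pools were incubated with 200 nmole of a 16-mer random double-stranded DNA library in Tris/NaCl/DTT/glycerol buffer (30 min, room temperature), washed and crosslinked with 0.1% formaldehyde. Proximity ligation with BsaI/T4 ligase ran for 1 h at 37 °C, before PCR amplification and sequencing on an Illumina NextSeq500. Binding signal is a hexamer's read frequency for a factor divided by its frequency for the tag-only sample.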

[2] = biological target: T2, ELK1 (Homo sapiens, UniProt P19419 1-428); conditions: protein: recombinant; tags: N-terminal GST; dsDNA, one strand shown
T2 sequence: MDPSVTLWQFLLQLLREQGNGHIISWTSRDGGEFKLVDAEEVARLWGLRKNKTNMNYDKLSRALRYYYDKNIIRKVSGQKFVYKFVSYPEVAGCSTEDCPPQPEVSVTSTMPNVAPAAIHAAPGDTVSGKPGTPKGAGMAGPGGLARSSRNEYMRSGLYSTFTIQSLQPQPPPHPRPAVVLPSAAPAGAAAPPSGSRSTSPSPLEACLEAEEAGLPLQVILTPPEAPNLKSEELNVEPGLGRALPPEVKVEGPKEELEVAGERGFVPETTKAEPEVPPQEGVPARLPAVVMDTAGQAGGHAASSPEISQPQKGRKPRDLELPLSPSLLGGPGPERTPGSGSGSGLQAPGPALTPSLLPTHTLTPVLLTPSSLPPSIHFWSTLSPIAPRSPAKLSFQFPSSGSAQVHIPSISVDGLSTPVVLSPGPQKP
Outline: as §1

[3] = biological target: T3, GABPA (Homo sapiens, UniProt Q06546 1-454); conditions: protein: recombinant; tags: N-terminal GST; dsDNA, one strand shown
T3 sequence: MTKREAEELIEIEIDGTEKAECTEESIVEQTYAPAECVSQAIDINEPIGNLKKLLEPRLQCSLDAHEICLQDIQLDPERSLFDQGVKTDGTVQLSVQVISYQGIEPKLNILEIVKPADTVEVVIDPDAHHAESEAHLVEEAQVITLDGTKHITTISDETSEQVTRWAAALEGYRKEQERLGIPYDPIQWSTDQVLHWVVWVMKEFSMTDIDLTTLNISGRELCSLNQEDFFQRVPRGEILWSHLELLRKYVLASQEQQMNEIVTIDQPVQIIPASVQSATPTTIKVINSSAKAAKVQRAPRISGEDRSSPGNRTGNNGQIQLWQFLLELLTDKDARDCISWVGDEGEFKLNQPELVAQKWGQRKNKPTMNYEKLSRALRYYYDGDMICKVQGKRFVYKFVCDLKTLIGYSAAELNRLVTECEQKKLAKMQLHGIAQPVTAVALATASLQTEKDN
Outline: as §1

[4] = biological target: T4, ERG (Homo sapiens, UniProt P11308 1-479); conditions: protein: recombinant; tags: N-terminal GST; dsDNA, one strand shown
T4 sequence: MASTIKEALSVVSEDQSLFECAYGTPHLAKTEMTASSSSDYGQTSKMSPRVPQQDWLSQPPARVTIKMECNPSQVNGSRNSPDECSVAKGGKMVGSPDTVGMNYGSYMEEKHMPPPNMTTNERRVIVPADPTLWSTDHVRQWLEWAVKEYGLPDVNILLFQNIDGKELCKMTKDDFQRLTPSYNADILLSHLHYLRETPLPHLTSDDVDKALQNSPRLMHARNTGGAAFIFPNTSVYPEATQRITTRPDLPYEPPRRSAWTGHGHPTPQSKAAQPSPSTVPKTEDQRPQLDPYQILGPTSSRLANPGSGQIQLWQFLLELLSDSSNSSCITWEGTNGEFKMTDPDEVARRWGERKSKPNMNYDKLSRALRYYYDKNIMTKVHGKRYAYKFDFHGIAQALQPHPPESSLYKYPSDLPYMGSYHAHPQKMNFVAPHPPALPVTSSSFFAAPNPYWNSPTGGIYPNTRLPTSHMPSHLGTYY
Outline: as §1

[5] = biological target: ELF1 (Homo sapiens, UniProt P32519 1-619); conditions: protein: recombinant; tags: N-terminal GST; dsDNA, one strand shown
Chain of ELF1 (P32519 whole entry): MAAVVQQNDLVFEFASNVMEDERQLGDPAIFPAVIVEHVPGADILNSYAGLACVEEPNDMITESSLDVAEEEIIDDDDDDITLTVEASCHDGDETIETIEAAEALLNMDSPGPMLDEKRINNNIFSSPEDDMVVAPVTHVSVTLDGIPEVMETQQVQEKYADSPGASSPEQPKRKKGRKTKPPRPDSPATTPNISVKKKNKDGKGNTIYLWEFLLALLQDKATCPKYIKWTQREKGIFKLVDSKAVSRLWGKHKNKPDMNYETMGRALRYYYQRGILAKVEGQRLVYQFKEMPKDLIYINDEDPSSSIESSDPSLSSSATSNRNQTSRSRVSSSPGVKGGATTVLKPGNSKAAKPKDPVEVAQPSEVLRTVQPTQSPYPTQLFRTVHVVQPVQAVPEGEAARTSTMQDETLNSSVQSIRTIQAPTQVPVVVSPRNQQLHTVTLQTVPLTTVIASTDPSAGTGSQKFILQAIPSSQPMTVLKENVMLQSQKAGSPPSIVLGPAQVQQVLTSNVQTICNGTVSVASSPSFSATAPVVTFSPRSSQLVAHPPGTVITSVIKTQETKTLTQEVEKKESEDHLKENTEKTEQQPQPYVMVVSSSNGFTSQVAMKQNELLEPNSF
Outline: as §1

[6] = biological target: T5, EHF (Homo sapiens, UniProt Q9NZC4 1-300); conditions: protein: recombinant; tags: N-terminal GST; dsDNA, one strand shown
T5 sequence: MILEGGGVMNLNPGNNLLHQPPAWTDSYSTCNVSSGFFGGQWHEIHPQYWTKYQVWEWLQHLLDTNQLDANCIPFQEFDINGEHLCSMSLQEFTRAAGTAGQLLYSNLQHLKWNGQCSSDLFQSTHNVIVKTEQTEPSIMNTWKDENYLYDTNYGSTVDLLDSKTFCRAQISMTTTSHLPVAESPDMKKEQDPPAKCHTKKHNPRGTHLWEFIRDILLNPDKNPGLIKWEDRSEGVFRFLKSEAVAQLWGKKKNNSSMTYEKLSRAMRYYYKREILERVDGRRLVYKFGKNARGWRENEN
Outline: as §1

[7] = biological target: SPI1 (Homo sapiens, UniProt P17947 1-270); conditions: protein: recombinant; tags: N-terminal GST; dsDNA, one strand shown
Outline: as §1

[8] = biological target: SPIB (Homo sapiens, UniProt Q01892 1-262); conditions: protein: recombinant; tags: N-terminal GST; dsDNA, one strand shown
Chain of SPIB (Q01892 whole entry): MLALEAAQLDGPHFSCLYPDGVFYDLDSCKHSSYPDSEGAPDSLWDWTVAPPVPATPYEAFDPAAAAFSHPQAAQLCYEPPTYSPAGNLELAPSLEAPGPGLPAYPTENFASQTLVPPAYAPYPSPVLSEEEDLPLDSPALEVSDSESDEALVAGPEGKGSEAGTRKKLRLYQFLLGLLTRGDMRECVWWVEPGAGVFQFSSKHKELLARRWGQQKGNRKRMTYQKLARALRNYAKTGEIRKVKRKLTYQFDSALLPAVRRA
Outline: as §1

[9] = biological target: T6, FEV (Homo sapiens, UniProt Q99581 1-238); conditions: protein: recombinant; tags: N-terminal GST; dsDNA, one strand shown
T6 sequence: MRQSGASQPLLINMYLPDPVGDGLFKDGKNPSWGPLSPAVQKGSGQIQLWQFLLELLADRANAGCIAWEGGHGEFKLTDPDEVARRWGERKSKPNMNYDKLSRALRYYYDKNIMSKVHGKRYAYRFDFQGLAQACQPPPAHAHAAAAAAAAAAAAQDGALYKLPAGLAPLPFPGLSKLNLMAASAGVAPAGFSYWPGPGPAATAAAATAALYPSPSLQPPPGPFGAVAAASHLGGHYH
Outline: as §1

[10] = biological target: ETV5 (Homo sapiens, UniProt P41161 1-510); conditions: protein: recombinant; tags: N-terminal GST; dsDNA, one strand shown
Chain of ETV5 (P41161 whole entry): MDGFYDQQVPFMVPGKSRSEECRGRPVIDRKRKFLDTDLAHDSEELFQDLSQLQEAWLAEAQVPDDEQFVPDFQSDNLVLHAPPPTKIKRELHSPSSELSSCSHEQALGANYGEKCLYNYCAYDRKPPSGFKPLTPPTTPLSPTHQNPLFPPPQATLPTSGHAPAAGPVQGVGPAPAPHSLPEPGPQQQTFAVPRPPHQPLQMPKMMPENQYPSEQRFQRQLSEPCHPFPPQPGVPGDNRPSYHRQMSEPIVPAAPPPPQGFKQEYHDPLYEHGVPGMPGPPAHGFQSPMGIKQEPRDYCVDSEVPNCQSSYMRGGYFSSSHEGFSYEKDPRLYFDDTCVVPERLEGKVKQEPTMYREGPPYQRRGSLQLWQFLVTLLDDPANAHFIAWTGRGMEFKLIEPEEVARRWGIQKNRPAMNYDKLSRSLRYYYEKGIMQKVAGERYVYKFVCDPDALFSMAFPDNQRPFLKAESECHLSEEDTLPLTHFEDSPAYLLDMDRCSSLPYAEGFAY
Outline: as §1

[11] = biological target: HSF1 (Homo sapiens, UniProt Q00613 1-529); conditions: protein: recombinant; tags: N-terminal GST; chain copies: 3; dsDNA, one strand shown
Chain of HSF1 (Q00613 whole entry): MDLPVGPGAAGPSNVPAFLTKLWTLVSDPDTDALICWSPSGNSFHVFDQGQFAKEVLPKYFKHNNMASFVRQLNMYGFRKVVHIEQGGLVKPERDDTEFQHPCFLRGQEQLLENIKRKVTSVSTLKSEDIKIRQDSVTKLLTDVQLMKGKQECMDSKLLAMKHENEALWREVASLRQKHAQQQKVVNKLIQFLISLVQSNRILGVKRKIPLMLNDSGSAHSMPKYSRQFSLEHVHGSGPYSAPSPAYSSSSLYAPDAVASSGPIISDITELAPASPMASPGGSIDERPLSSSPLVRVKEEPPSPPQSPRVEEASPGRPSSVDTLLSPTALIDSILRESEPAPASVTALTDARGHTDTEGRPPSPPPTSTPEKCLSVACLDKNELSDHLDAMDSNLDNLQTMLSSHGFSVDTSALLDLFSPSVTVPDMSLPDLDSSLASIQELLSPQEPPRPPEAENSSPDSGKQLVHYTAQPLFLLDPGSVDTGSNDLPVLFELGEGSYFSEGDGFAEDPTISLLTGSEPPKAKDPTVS
Outline: as §1

[12] = biological target: T7, SPIC (Homo sapiens, UniProt Q8N5J4 1-248); conditions: protein: recombinant; tags: N-terminal GST; dsDNA, one strand shown
T7 sequence: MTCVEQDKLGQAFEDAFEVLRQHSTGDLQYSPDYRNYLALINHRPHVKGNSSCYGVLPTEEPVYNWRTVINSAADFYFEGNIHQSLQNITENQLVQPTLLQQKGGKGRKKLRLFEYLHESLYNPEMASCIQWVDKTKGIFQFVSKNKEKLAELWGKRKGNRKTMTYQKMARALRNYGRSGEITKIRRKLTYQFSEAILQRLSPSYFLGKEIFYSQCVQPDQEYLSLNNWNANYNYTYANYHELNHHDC
Outline: as §1

[13] = biological target: ELF4 (Homo sapiens, UniProt Q99607 1-663); conditions: protein: recombinant; tags: N-terminal GST; dsDNA, one strand shown
Chain of ELF4 (Q99607 whole entry): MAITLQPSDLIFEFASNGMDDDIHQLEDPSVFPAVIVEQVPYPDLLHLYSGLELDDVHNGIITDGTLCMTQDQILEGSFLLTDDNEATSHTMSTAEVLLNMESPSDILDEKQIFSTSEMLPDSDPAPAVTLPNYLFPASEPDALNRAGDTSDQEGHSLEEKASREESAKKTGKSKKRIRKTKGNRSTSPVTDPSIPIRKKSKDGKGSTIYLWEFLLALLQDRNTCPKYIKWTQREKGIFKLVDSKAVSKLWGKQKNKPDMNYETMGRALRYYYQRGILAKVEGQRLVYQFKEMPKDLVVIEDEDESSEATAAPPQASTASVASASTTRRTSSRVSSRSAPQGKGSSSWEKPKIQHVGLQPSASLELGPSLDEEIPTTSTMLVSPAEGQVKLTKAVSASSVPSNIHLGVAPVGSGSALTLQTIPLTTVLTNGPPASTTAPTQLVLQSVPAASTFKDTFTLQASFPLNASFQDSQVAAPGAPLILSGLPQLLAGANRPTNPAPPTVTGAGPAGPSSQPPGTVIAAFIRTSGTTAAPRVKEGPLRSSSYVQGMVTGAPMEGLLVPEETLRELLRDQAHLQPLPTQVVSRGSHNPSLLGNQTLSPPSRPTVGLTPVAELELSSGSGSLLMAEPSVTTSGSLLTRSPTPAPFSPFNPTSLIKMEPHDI
Outline: as §1

[14] = biological target: T8, ELK4 (Homo sapiens, UniProt P28324-2 1-405); conditions: protein: recombinant; tags: N-terminal GST; dsDNA, one strand shown
T8 sequence: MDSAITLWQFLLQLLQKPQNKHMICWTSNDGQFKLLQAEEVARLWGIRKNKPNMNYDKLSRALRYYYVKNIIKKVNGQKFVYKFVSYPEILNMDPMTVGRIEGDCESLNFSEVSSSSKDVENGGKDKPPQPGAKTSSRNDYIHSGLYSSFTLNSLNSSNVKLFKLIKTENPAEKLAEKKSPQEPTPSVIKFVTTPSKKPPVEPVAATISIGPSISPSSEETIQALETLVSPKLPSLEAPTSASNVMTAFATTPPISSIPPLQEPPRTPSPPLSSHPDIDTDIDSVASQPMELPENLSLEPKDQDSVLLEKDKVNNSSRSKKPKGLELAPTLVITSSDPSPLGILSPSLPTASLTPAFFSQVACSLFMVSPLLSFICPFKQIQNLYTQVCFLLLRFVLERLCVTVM
Outline: as §1

[15] = biological target: T9, ELF3 (Homo sapiens, UniProt P78545 1-371); conditions: protein: recombinant; tags: N-terminal GST; dsDNA, one strand shown
T9 sequence: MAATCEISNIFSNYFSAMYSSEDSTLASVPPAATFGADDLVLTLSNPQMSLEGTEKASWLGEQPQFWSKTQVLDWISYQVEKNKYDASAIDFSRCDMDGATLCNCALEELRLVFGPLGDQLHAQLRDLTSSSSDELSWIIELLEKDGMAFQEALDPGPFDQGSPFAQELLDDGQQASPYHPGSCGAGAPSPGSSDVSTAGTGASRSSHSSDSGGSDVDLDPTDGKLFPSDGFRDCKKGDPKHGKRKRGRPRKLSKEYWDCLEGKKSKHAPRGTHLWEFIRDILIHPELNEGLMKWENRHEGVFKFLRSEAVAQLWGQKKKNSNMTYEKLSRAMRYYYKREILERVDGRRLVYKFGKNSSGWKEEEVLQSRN
Outline: as §1

[16] = biological target: ETV1 (Homo sapiens, UniProt P50549 1-477); conditions: protein: recombinant; tags: N-terminal GST; dsDNA, one strand shown
Chain of ETV1 (P50549 whole entry): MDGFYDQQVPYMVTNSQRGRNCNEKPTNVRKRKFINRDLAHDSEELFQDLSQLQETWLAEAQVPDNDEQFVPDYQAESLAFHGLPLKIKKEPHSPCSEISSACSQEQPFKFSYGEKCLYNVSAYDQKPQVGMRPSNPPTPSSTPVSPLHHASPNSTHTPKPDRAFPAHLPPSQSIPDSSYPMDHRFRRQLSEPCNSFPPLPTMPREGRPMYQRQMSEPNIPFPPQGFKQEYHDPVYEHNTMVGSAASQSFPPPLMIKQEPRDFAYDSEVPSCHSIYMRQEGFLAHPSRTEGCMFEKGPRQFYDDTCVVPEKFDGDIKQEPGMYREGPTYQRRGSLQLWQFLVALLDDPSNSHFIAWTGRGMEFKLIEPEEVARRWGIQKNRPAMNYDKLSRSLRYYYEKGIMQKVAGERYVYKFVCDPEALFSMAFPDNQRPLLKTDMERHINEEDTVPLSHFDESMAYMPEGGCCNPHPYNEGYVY
Outline: as §1

TGCGCA
binding signal [1]: 1.17 fold enrichment (6-mer frequency, TF over GST control) | binding signal [2]: 1.07 fold enrichment (6-mer frequency, TF over GST control) | binding signal [3]: 1.07 fold enrichment (6-mer frequency, TF over GST control) | binding signal [4]: 1.07 fold enrichment (6-mer frequency, TF over GST control) | binding signal [5]: 1.14 fold enrichment (6-mer frequency, TF over GST control) | binding signal [6]: 1.16 fold enrichment (6-mer frequency, TF over GST control) | binding signal [7]: 1.08 fold enrichment (6-mer frequency, TF over GST control) | binding signal [8]: 1.02 fold enrichment (6-mer frequency, TF over GST control) | binding signal [9]: 1.14 fold enrichment (6-mer frequency, TF over GST control) | binding signal [10]: 1.12 fold enrichment (6-mer frequency, TF over GST control) | binding signal [11]: 1.07 fold enrichment (6-mer frequency, TF over GST control) | binding signal [12]: 1.15 fold enrichment (6-mer frequency, TF over GST control) | binding signal [13]: 1.09 fold enrichment (6-mer frequency, TF over GST control) | binding signal [14]: 1.12 fold enrichment (6-mer frequency, TF over GST control) | binding signal [15]: 1.06 fold enrichment (6-mer frequency, TF over GST control) | binding signal [16]: 1.07 fold enrichment (6-mer frequency, TF over GST control)
